Rin1-Abl PPI inh – inhibitors of Rin1-Abl protein binding, primary screen, biochemical, TR-FRET. actives 0.4% (n = 360,000). inhibition, % at 7.35 µM. Tyrosine-protein kinase ABL1 (Homo sapiens) + Ras and Rab interactor 1 (Homo sapiens), …; in the data active = inhibition above about 5%, passing the limit was not always enough
CTSL1 counter-1 – Fasciola hepatica cathepsin L1 inhibitors, primary screen, counter-screen for PFM18AAP inhibitor project, biochemical, QFRET, fluorogenic peptide substrate | recombinant F. hepatica cathepsin L1, Z-Leu-Arg-MCA fluorescence | inhibition, % at 5.96 µM | actives 0.49% (n = 300,000);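 active = inhibition above the mean of all tested compounds plus 3 SD, set per screening campaign, cut at about 17% in these data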
PfM18AAP inh-1 – PfM18AAP inhibitors, malaria aminopeptidase, primary screen, biochemical, QFRET, recombinant enzyme; M18 aspartyl aminopeptidase (Plasmodium falciparum 3D7); H-Glu-NHMec fluorogenic cleavage; inhibition, % at 7.35 µM; actives 1.2% (n = 290,000); AID 1822, 2009;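 active = inhibition above the campaign mean inhibition over all tested compounds plus 3 SD, cut at about 28% in these data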
Calb FLC – C. albicans growth inhibition with fluconazole, primary screen, CaCi-2 strain, Alamar Blue fluorescence; C. albicans CaCi-2 (fluconazole-resistant clinical isolate) + fluconazole, 48 h; growth inhibition, % (test concentration not listed); actives 0.57% (n = 300,000); AID 1979, 2009;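 active = growth inhibition above about 58% in most replicates, limit read from the data, passing the limit was not always enough; inconclusive = exactly half the replicates above a set limit; inactive = most replicates below a set limit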;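 also: all wells also contain fluconazole at 8 µg/ml as a sub-toxic cotreatment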
PfM18AAP inh-2 – PfM18AAP inhibitors, malaria aminopeptidase, confirmation, biochemical, QFRET, recombinant enzyme, triplicate | actives 28% (n = 2,400) | shares compounds with PfM18AAP inh-1 | H-Glu-NHMec fluorogenic cleavage | inhibition, % at 7.35 µM;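 active = mean inhibition over replicate wells above the hit cutoff set for the earlier primary screen, cut at about 29% in these data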
CTSL1 counter-2 – cathepsin L1 inhibitors, retest, confirmation, counter-screen for PFM18AAP inhibitor project, biochemical, QFRET, triplicate | shares compounds with PfM18AAP inh-1 | 2,400 tested, under 10 active | purified cathepsin L1, Z-Leu-Arg-MCA fluorescence | AID 2178, 2009 | inhibition, % at 5.96 µM;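 active = average inhibition across replicates above the hit cutoff set in the earlier primary screen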
Large screens that a line does not name were inactive (follow-up assays come after a bar, where shown). An excerpt weighted towards active compounds, which were near 2.1% of everything screened.

Cc1ccc(C(C(=O)NC(C)(C)C)N(Cc2cccs2)C(=O)c2csnn2)cc1 (centres undefined)	PfM18AAP inh-1 35 | PfM18AAP inh-2 inactive | CTSL1 counter-2 inactive
CN(c1ccccc1)S(=O)(=O)c1cccc(NC(=O)CSc2ncc(C(F)(F)F)cc2Cl)c1	none
CCOC(=O)c1c(NC(=O)C2CCCO2)sc(C(=O)OC(C)(C)C)c1C (centres undefined)	PfM18AAP inh-1 35 | PfM18AAP inh-2 inactive | CTSL1 counter-2 inactive
COc1ccc(C(=O)Nc2ccccc2C(=O)N2CCCCC2C)cc1 (centres undefined)	none
CC(=O)[C@H]1[C@H]([C@H](O)[C@H](O)CO)O[C@](O)(C(=O)O)C[C@@H]1O	none (no result: PfM18AAP inh-1, Calb FLC)
CC(C)CC1CCCCC1OC(=O)CN1CCCCC1 (centres undefined)	none
Cc1csc2ncnc(NCCc3ccccn3)c12	Calb FLC 98.0
COc1ccc(/C=C2\CCCC3C2=NC(=S)NC3c2ccc(OC)cc2)cc1 (centres undefined)	none
S=C(Nc1ccc(Br)cc1Cl)Nn1cnnc1	PfM18AAP inh-1 77.2 | PfM18AAP inh-2 80.2 | CTSL1 counter-2 inactive
Fc1ccc(-c2nn(-c3ccccc3)cc2CNCc2ccccc2)cc1	none
CCOC(=O)C1CCN(CCC(=O)Nc2ccc(F)cc2)CC1	Calb FLC 106.9
Cn1c(=O)n(CC#N)c2ccccc21	Calb FLC 102.3
CC1SC(=S)N(c2ccc(N(C)C)cc2)C1=O (centres undefined)	PfM18AAP inh-1 33 | PfM18AAP inh-2 inactive | CTSL1 counter-2 inactive
N#CCCn1c(=O)n(CCC#N)c2ccccc21	none
COC(=O)c1ccc(NC(=S)NC2CC(C)(C)NC(C)(C)C2)cc1	none
N#Cc1cnc2ncnn2c1-c1ccccc1	PfM18AAP inh-1 55.6 | PfM18AAP inh-2 inactive | CTSL1 counter-2 inactive
Cc1ccc(C)c(Oc2ncnc(N)c2[N+](=O)[O-])c1	none
Oc1ccc(CN2CCC(Cc3ccccc3)CC2)c2cccnc12	Calb FLC 112.3 (no result: Rin1-Abl PPI inh, CTSL1 counter-1)
O=C(N/N=C/c1ccc(O)c(O)c1)c1ccc(CSc2cccc3cccnc23)cc1	PfM18AAP inh-1 57.2 | PfM18AAP inh-2 48.7 | CTSL1 counter-2 inactive
O=c1nc(N/N=C/c2c[nH]c3ccccc23)cn[nH]1	PfM18AAP inh-1 40.2 | PfM18AAP inh-2 inactive | CTSL1 counter-2 inactive
COc1ccc(-c2nnc(C3CCN(S(=O)(=O)c4ccccc4)CC3)o2)cc1	none
O=C(O)c1cccc(NC(=S)N/N=C/c2cccc(O)c2)c1	PfM18AAP inh-1 49.8 | PfM18AAP inh-2 inactive | CTSL1 counter-2 inactive
O=C(O)Cn1c2ccccc2c2n[nH]c(=S)nc21	PfM18AAP inh-1 47 | PfM18AAP inh-2 31 | CTSL1 counter-2 inactive
Cc1ccc(Cl)cc1NC(=S)Nn1cnnc1	PfM18AAP inh-1 76.8 | PfM18AAP inh-2 62.8 | CTSL1 counter-2 inactive
O=C(COC(=O)c1cccs1)Nc1cccc(S(=O)(=O)NC2=NCCCCC2)c1	none
CC1CCC(NC(=O)CN(C)S(=O)(=O)c2ccc3c(c2)CCC(=O)N3)CC1 (centres undefined)	none
N#Cc1c(-c2cccc(Cl)c2)[nH]c(=S)[nH]c1=O	none
O=C(NC1CCOc2ccccc21)c1ccc(=O)[nH]c1 (centres undefined)	none
COCC1CCCCN1C(=O)c1cccc(OC2CCN(C(=O)C3CC3)CC2)c1 (centres undefined)	none
NC(=O)C1CCN(C(=S)c2ccc(-c3ccc(Br)cc3)o2)CC1	PfM18AAP inh-1 49 | PfM18AAP inh-2 inactive | CTSL1 counter-2 inactive
O=C(Cn1ncc2c1-c1ccccc1OC2)N(Cc1ccco1)C1CCCCC1	CTSL1 counter-1 62.0
CC1(C)CC(N2CCCC2)=CC(=[N+]2CCCC2)C1	Calb FLC 119.8
O=C(CN1CCc2cc3c(cc2C1)OCCCO3)Nc1cccc([N+](=O)[O-])c1	PfM18AAP inh-1 34.7 | PfM18AAP inh-2 inactive | CTSL1 counter-2 inactive
Oc1ccc(N2CCN(c3ncnc4sc5c(c34)CCC5)CC2)cc1	PfM18AAP inh-1 39 | PfM18AAP inh-2 inactive | CTSL1 counter-2 inactive
O=S(=O)(Nc1cc(Sc2ncn[nH]2)c(O)c2ccccc12)c1ccccc1	PfM18AAP inh-1 38 (no result: CTSL1 counter-1, Calb FLC) | PfM18AAP inh-2 inactive | CTSL1 counter-2 inactive
CCn1c(O)c(/C=N/n2cnnc2)sc1=S	PfM18AAP inh-1 59 | PfM18AAP inh-2 57 | CTSL1 counter-2 inactive
COc1ccccc1/C=C/C(=O)OC(C)CN1CCOCC1 (centres undefined)	PfM18AAP inh-1 51 | PfM18AAP inh-2 inactive | CTSL1 counter-2 inactive
CCOC(=O)C1CCN(C(=O)COC(=O)c2nn(C)c(=O)c3ccccc23)CC1	none (no result: PfM18AAP inh-1)
Cc1cc(NC(=O)CSc2nnc(-c3ccco3)o2)no1	PfM18AAP inh-1 47 | PfM18AAP inh-2 inactive | CTSL1 counter-2 inactive
N#CC1=C(N)SC(N)=C(C#N)C1CCc1ccccc1	none
O=[N+]([O-])c1cc(CN2CCCC2)c2cccnc2c1O	Rin1-Abl PPI inh 52.4 (no result: Calb FLC)
CN(CC(=O)Nc1ccccc1Cl)C(=O)COC(=O)c1cnccn1	none
COc1cc(NC(=O)Nn2cnnc2)cc(OC)c1OC	PfM18AAP inh-1 69 | PfM18AAP inh-2 54 | CTSL1 counter-2 inactive
CC1=NN(C(N)=S)C(=O)C1N=Nc1cccc(Cl)c1C (centres undefined)	none
CC[n+]1c(/C=C(\C)SC)sc2ccccc21	PfM18AAP inh-1 44 | PfM18AAP inh-2 inactive | CTSL1 counter-2 inactive
CSCCC(NS(=O)(=O)c1ccc2c(c1)c(=O)n(C)c(=O)n2C)C(=O)NC1CCN(Cc2ccccc2)CC1 (centres undefined)	CTSL1 counter-1 39.7, Calb FLC inconclusive
O=C(CN1C(=O)NC(c2ccccc2)(c2ccccc2)C1=O)NCCNCCO	none
CCCn1cc(S(=O)(=O)c2ccc(C)cc2)c(=O)c2cc(OC)c(OC)cc21	none
COc1ccc(C2N(c3ccccc3)CCN2c2ccccc2)cc1O	none
CCCCn1c(=O)c(CCC(=O)OCC(=O)NC(C)c2ccccc2)nc2ccccc21 (centres undefined)	none
CCOc1ccc(S(=O)(=O)NCCC(=O)NCC(c2ccc(OC)cc2)N2CCCCC2)cc1 (centres undefined)	none (no result: PfM18AAP inh-1)
CC(=O)c1cccc(NC(=O)CN(C)S(=O)(=O)c2ccccc2)c1	none
O=C(Nc1ccc(N2CCOCC2)cc1)c1ccc2nc(-c3ccco3)c(-c3ccco3)nc2c1	none
COc1cc(N=c2ssnc2Cl)cc(OC)c1OC	PfM18AAP inh-1 39 | PfM18AAP inh-2 inactive | CTSL1 counter-2 inactive
CCOc1ccccc1N1CCN(CC(O)COC2CCCc3ccccc32)CC1 (centres undefined)	Calb FLC 83.3
